# In PubChem BioAssay (NCI):
# Several values for one entry are separate records, joined by “and”; a condition that tells them apart may be missing. Equal values may be shown once. About 83,000 compounds went through this panel and 20% of them were active in at least one assay; those are over-represented in the sample as a whole.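 The test compound was applied at a single concentration to cells in 96-well plates for 48 hours, and percent growth was recorded.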 Activity calls are given as the source filed them. Rule for the calls: active = growth percent below 10; inactive = the rest.
# Experiments:
# Assay in all cases: NCI-60 one-dose screen, 48 h (100 = growth as untreated, 0 = no growth, -100 = all killed)
# Settings in all cases: 10 µM
# [1] = tested on: NCI-H23 lung
# [2] = tested on: NCI-H522 lung
# [3] = tested on: MDA-MB-231 breast
# [4] = tested on: M14 melanoma
# [5] = tested on: SK-MEL-5 melanoma
# [6] = tested on: UACC-62 melanoma
# [7] = tested on: MOLT-4 leukemia
# [8] = tested on: SR leukemia
# [9] = tested on: OVCAR-8 ovarian
# [10] = tested on: OVCAR-5 ovarian
# [11] = tested on: OVCAR-4 ovarian
# [12] = tested on: SK-OV-3 ovarian
# [13] = tested on: IGROV1 ovarian
# [14] = tested on: HS 578T breast
# [15] = tested on: NCI/ADR-RES ovarian
# [16] = tested on: T-47D breast
# [17] = tested on: SW-620 colon
# [18] = tested on: MCF7 breast
# [19] = tested on: HCT-116 colon
# [20] = tested on: KM12 colon
SMILES,growth [1],growth [2],growth [3],growth [4],growth [5],growth [6],growth [7],growth [8],growth [9],growth [10],growth [11],growth [12],growth [13],growth [14],growth [15],growth [16],growth [17],growth [18],growth [19],growth [20]
COc1cc2c(O[C@@H]3OC[C@H](O)[C@H](O)[C@H]3O)c3c(c(-c4ccc5c(c4)OCO5)c2cc1OC)C(=O)OC3,72.8% (inactive),13.5% (inactive),22.9% (inactive),31.3% (inactive),-93.4% (active),20.8% (inactive),110% (inactive),14.5% (inactive),22% (inactive),39.4% (inactive),74% (inactive),69.1% (inactive),53% (inactive),91.1% (inactive),90.1% (inactive),18.2% (inactive),68.8% (inactive),71.2% (inactive),29.1% (inactive),71.6% (inactive)
CC(=O)O[C@@H]1C[C@H]2O[C@@H]3C=C(C)CC[C@]3(C)[C@]1(C)[C@]21CO1,7.96% (active),2.05% (active),4.27% (active),-45.9% (active),-50.9% (active),2.75% (active),-9.55% (active),0.874% (active),8.44% (active),84.3% (inactive),-1.86% (active),18.1% (inactive),22.8% (inactive),22.7% (inactive),14.6% (inactive),-2.72% (active),7.09% (active),3.89% (active),0.731% (active),27.4% (inactive)
CC1=C(CN(O)C(N)=O)C2=C(C)C3(CC3)[C@@](C)(O)C(=O)C2=C1,-28.5% (active),0.934% (active),6.59% (active),-63% (active),-61.6% (active),-19.7% (active),104% (inactive),67.6% (inactive),1.75% (active),17.5% (inactive),-0.96% (active),-16.3% (active),11.1% (inactive),-16.8% (active),-5.11% (active),-3.77% (active),86% (inactive),9.79% (active),4.72% (active),3.43% (active)
CC1=C(CCC=NNC(N)=O)C2=C(C)C3(CC3)[C@@](C)(O)C(=O)C2=C1,-35.2% (active),-62% (active),-5% (active),-84.4% (active),-80.6% (active),-54.9% (active),47.2% (inactive),29.9% (inactive),-36.1% (active),-6.93% (active),-33.3% (active),-52.1% (active),-17.8% (active),-23.6% (active),-18.1% (active),-9.73% (active),55.4% (inactive),6.29% (active),1.32% (active),6.64% (active)
C/C=C\C(=O)O[C@@H]1CC2O[C@@H]3C=C(C)C(=O)C[C@]3(C)[C@]1(C)[C@]21CO1,-21.3% (active),-18.4% (active),-21.1% (active),-78.6% (active),-57% (active),-27.2% (active),-26.4% (active),-13.1% (active),0.288% (active),-3.51% (active),-12.2% (active),-15.1% (active),1.08% (active),-2.98% (active),-3.97% (active),-24% (active),0.59% (active),0.933% (active),-29.4% (active),3.28% (active)
CC1=C[C@H]2O[C@@H]3C[C@H]4OC(=O)/C=C\C=C\[C@H]([C@@H](C)O)OCC[C@@H](C)[C@H](O)C(=O)OC[C@@]2(CC1)[C@]4(C)[C@]31CO1,-36.6% (active),-43.4% (active),-25.2% (active),-76% (active),-90.2% (active),-66.6% (active),-19.2% (active),-10.5% (active),-12.8% (active),-16.8% (active),-19% (active),-18.6% (active),-13.4% (active),-6.56% (active),-24.9% (active),-19% (active),0.381% (active),-7.85% (active),-27.7% (active),4.84% (active)
C/C=C/CC(C)C(O)[C@H](NC(=O)[C@@H]1CCCN1C(=O)C(C)(C)NC(=O)CCCCCCCCC)C(=O)N[C@@](C)(CC)C(=O)N[C@@H](CCC(N)=O)C(=O)N[C@H](CCC(N)=O)C(=O)NC(C)(C)C(=O)N[C@@](C)(CC)C(=O)N[C@@H](CCC(N)=O)C(=O)N[C@H](CC(C)C)C(=O)N[C@H](CO)CC(C)C (stereo not given in full),105% (inactive) and -48.3% (active),101% (inactive) and -77.6% (active),106% (inactive) and -96.8% (active),100% (inactive) and -67.5% (active),99.9% (inactive) and -90.2% (active),96% (inactive) and -96.8% (active),101% (inactive) and -14.5% (active),92% (inactive) and 11.3% (inactive),99.4% (inactive) and -48.6% (active),106% (inactive) and -64.3% (active),106% (inactive) and 19.2% (inactive),111% (inactive) and -11.2% (active),106% (inactive) and -23.2% (active),109% (inactive) and -71.9% (active),106% (inactive) and -38.7% (active),95.9% (inactive) and -31.3% (active),99.1% (inactive) and 3.5% (active),96.1% (inactive) and -68.2% (active),102% (inactive) and 0.686% (active),108% (inactive) and -60.9% (active)
